High-throughput results (PubChem)
Sfp PPTase inh: qHTS Assay for Inhibitors of Bacillus subtilis Sfp phosphopantetheinyl transferase (PPTase) | 4'-phosphopantetheinyl transferase ffp (Bacillus subtilis), Q9F4F7 | Biochemical Sfp PPTase activity, qHTS | Potency, µM, actives largely listed as inhibitors | actives 3.5% (n = 310,000);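 further: the enzyme is Sfp with the accession as filed and its product quenches rhodamine fluorescence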
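Step 1, compound plus 15 nM Sfp-PPTase, 15 min, room temperature. Step 2, add rhodamine-CoA (5 uM) and BHQ-2-YbbR (12.5 uM). Step 3, read 525/598 nm fluorescence at 0 and 30 min.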
JMJD2A Tudor: qHTS Assay for Inhibitors of JMJD2A-Tudor Domain | AlphaScreen JMJD2A-Tudor / H3K4me3 peptide binding | Potency, µM (highest dose often 114 µM), hits mostly inhibitors | actives 4.4% (n = 390,000) | AID 504339, 2011; further: nearly all actives have a fitted effect of over 50% in size
HP1b binding inh: HTS for Inhibitors of HP1-beta Chromodomain Interactions with Methylated Histone Tails | Chromobox protein homolog 1 (Homo sapiens), P83916 | AlphaScreen HP1-beta / biotin-H3K9me3 peptide binding | Potency, µM (titrated, usually from 114 µM), usual class: inhibitors | actives 0.56% (n = 390,000); further: nearly all actives have a fitted effect of over 70% in size
Target sequence (P83916 whole entry, looked up): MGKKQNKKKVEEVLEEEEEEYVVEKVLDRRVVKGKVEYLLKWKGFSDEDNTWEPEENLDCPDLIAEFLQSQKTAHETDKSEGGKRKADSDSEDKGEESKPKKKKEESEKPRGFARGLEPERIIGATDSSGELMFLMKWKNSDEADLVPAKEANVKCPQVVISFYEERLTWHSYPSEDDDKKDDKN
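Compound inhibition of the preformed complex between 50 nM HP1-beta and 50 nM biotinylated H3K9me3 peptide was read by AlphaScreen. Buffer was PBS pH 7.4 with 0.01% Tween-20. Incubations ran 30 min at room temperature, with 10 ug/mL donor/acceptor beads.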
L3MBTL1 block: qHTS Assay for the Inhibitors of L3MBTL1 | Lethal(3)malignant brain tumor-like protein 1 (Homo sapiens), Q9Y468 | AlphaScreen L3MBTL1–H3K9me1 peptide binding | Potency, µM (highest dose often 57.1 µM), hits mostly inhibitors | actives 0.66% (n = 230,000) | AID 485360, 2010; further: nearly all actives have a fitted effect of over 60% in size
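L3MBTL1 (50 nM) pre-complexed 30 min with biotinylated H3(1-15)K9me1 peptide (75 nM), then compounds added for 30 min at room temperature; AlphaScreen streptavidin donor/nickel chelate acceptor beads (10 ug/mL final) read after 30 min dark incubation.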
BAZ2B inh: qHTS Assay for Inhibitors of BAZ2B. Bromodomain adjacent to zinc finger domain protein 2B (Homo sapiens), Q9UIF8. actives 4.4% (n = 360,000). Potency, µM (top dose mostly 114 µM), hits mostly inhibitors. AlphaScreen BAZ2B-H3K14Ac peptide displacement; further: nearly all actives have a fitted effect of over 60% in size
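Complex of BAZ2B and biotin-H3K14Ac (50 nM apiece) forms over 30 min at RT, then faces library compounds up to 110 uM for another 30 min; AlphaScreen beads added, 20 min dark incubation, luminescence read.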
G9a inh: qHTS Assay for Inhibitors of Histone Lysine Methyltransferase G9a | Histone-lysine N-methyltransferase EHMT2 (Homo sapiens), Q96KQ7 | G9a H3K9 monomethylation, AlphaScreen, 2 h | Potency, µM (doses to about 102 µM), hits mostly inhibitors | actives 8.8% (n = 350,000); further: nearly all actives have a fitted effect of over 75% in size
Target sequence (Q96KQ7 913-1193 limits assumed): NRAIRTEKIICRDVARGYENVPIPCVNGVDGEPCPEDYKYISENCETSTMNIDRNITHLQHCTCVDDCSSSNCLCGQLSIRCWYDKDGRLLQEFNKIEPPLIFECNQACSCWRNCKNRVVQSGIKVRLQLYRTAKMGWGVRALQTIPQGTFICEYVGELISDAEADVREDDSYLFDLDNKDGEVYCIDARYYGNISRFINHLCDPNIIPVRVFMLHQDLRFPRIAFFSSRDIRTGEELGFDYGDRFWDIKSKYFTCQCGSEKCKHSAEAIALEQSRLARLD
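Step 1: enzyme (final 20 nM) with compound, 15 min RT. Step 2: substrate peptide 500 nM and SAM 20 uM, 2 h RT. Step 3: anti-H3K9me1 antibody and AlphaScreen beads, 10 min, then plate read.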
Hits are given with their value; n = inactive; u = inconclusive; x = no result given; ! = not active in a repeat; [ ] = remark or other dose. In the library only some 12% were active in any assay of this set; here they are far more common. The call rests on the fitted dose curve; in most records, active means well fitted curve in the direction sought with a large enough effect; inconclusive means small, poorly fitted or top-dose-only effect, or another doubt; inactive means no such curve, though single readings can be large; an effect the other way counts as inactive or inconclusive.

SMILES	Sfp PPTase inh	JMJD2A Tudor	HP1b binding inh	L3MBTL1 block	BAZ2B inh	G9a inh
Cc1c(C)n(C(=O)CSc2nc3ccccc3[nH]2)c2ccccc12	n	u	n	x	u	50µM
COc1cc(CN2CCN(Cc3cccc(OC)c3OC)CC2)cc(OC)c1	u	4µM	35µM	x	18µM	45µM
CSc1nnc(-c2cccc(NC(=S)NN)c2)o1	n	n	n	x	u	7.9µM
Cc1ccccc1-n1c(C)cc(/C=N/Nc2ccc([N+](=O)[O-])cn2)c1C	n	n	n	x	n	u
COc1ccc(-c2nc3cccc(C)n3c2Nc2ccc(C)cc2)cc1	x	39.8µM	n	x	x	x
CN(C)CCN1C(=O)C(=O)/C(=C(/O)c2ccc(F)cc2)C1c1ccccc1F (stereo unspecified)	n	n	n	n	n	79.4µM
Cc1cccc(NC(=O)NCc2cccnc2)c1C	n	n	n	x	n	n
CCn1c(-c2ccco2)nc2ccccc21	40µM	n	n	n	n	6.3µM
CCOC(=O)c1c(C)oc2nc(C)nc(N3CCN(c4ccc(C(C)=O)cc4)CC3)c12	x	n	n	x	n	n
CCOc1nc(OCC)c2[nH]c(C(=O)O)c(Br)c2n1	x	25µM	n	x	x	x
Cc1noc(C)c1S(=O)(=O)N(CC(=O)Nc1ccc(C(F)(F)F)cc1)c1ccc(C(C)C)cc1	x	n	n	x	x	n
Cc1cccc(NC(=O)Cn2c(O)c(N=NC(N)=S)c3ccccc32)c1	39.8µM	n	u	x	n	n
COc1ccccc1CNC(=O)/C=C/c1ccc(Br)o1	10µM	n	n	x	u	28µM
CCN(C(C)=O)c1cnc(C=NNC(N)=S)c2ccccc12	x	56.2µM	n	x	x	x
Cc1c(Cc2ccccc2)sc(/N=C/c2c(O)ccc3ccccc23)c1C(N)=O	35.5µM	u	u	n	u	3.16µM
O=[N+]([O-])c1cc(CN2CCCCCC2)ccc1O	n	n	n	n	n	n
CC(C)(C)c1csc(NC(=O)Cn2c(=O)oc3ccccc32)n1	n	n	n	n	n	11µM
CN(C)c1ccc(CNc2nc(-c3ccco3)nn2C(=O)c2cccc([N+](=O)[O-])c2)cc1	x	44.7µM	u	x	35.5µM	7.94µM
CCCN1C(=O)c2cc(C(=O)NC3CCCCCC3)ccc2C1O (stereo unspecified)	n	n	n	n	n	u
CC(C)NC[C@H](O)COc1cccc2ccccc12	n	n	n	x	x	n
COc1cc(NC(=O)c2ccc(Cl)cc2)c(Cl)cc1NC(=O)c1cccnc1	n	n	n	x	n	n
C=CCOc1ccc(/C=C2\SC(=S)N(NS(=O)(=O)c3ccccc3)C2=O)cc1	n	u	n	x	50µM	n[2.33 µM]
Cc1ccc(C)c(NC(=O)c2nc(S(C)(=O)=O)ncc2N(Cc2ccc(C(C)(C)C)cc2)Cc2ccco2)c1	x	n	n	x	u	u
COC(=O)c1cc2sc(C)cc2n1CC(=O)Nc1cccc(SC)c1	x	n	n	x	n	n
Cc1cc(C)c(OCCCCNCc2ccccc2)c(Cl)c1	n	1.41µM	n	n	56.2µM	n[0.501 µM]
SMILES	Sfp PPTase inh	JMJD2A Tudor	HP1b binding inh	L3MBTL1 block	BAZ2B inh	G9a inh
Cc1ccc(CNc2ccc3c(c2)ncn3C(C)C)cc1	n	u	n	n	35µM	11µM
O=C(OC1C2CCC1C1CN(CCc3ccccc3)CC12)c1ccccc1 (stereo unspecified)	n	n	n	n	n	n
Clc1ccc(-c2nnc3sc(Cc4cccs4)nn23)c(Cl)c1	n	n	n	n	n	40µM
Cc1ccc(-c2c(C(=O)O)c(C(=O)O)c3n2CCC3)cc1	n	u	n	n	n	u
Cc1ccc(C2=NN(C(=O)CCCC(=O)O)C(c3ccco3)C2)cc1 (stereo unspecified)	45µM	n	n	n	n	n
Cc1ccc(F)c(C2C3C=CCC(c4ccccc4)C3C(=O)N2Cc2ccccc2)c1 (stereo unspecified)	n	n	n	x	x	x
O=C(CCN=C1NS(=O)(=O)c2ccccc21)OCc1nnc(-c2ccccc2)o1	x	n	n	n	n	u
O=[N+]([O-])c1ccc(N/N=C\c2cccn2-c2ccccc2)nc1	u	40µM	u	u	u	u
CCc1nnc2n1N=C(c1cccc([N+](=O)[O-])c1)CS2	n	n	n	n	n	n
O=C(Sc1n[nH]c(=O)[nH]c1=O)c1ccccc1	x	7.1µM	u	x	x	x
CCOC(=O)c1c(NC(=O)c2noc3c2CC(C(C)(C)C)CC3)sc2c1CCCC2 (stereo unspecified)	x	79µM	u	x	n	2µM
C=CCn1c(-c2cnn(-c3ccccc3)c2N)n[nH]c1=S	n	4µM	n	n	n	7.9µM
CCOc1ccc(C2C3=C(CC(C)(C)CC3=O)N(CC(=O)O)C3=C2C(=O)CC(C)(C)C3)cc1OCC	n	n	n	n	n	50.1µM
CCCCCC(=O)NC(NC(=S)N1CCOCC1)C(Cl)(Cl)Cl (stereo unspecified)	n	n	n	n	n	n
O=c1[nH]c2cc3c(cc2cc1C(c1nnnn1Cc1ccccc1)N1CCCc2ccccc21)OCO3 (stereo unspecified)	n	n	n	n	n	n
COc1ccc(/C=C2\CCc3ccccc3C2=O)cc1Cn1nc(C)cc1C	20µM	n	n	x	n	n[12.7 µM]
O=C(O)C1=NN(c2cc(Cl)c(S(=O)(=O)O)cc2Cl)C(=O)C1	x	6.3µM	n	x	x	x
CCOC(=O)c1ccc(S(=O)(=O)n2c(CN3CCCCC3)nc3ccccc32)cc1	n	n	n	n	n	50.1µM
FC(F)(F)c1cnc(Sc2ncn[nH]2)c(Cl)c1	n	n	n	n	n	n
CCn1c(SCC(=O)N/N=C(\C)c2ccncc2)nnc1-c1ccc(C)cc1	n	n	n	n	n	50µM
CCOC(=O)C(C(=O)OCC)N(Cc1cc(OC)ccc1OC)C(=O)C1CC(CO[Si](C)(C)C(C)(C)C)=CN1C(=O)OC(C)(C)C (stereo unspecified)	n	n	n	x	x	x
Cc1cccc(NC(=O)C(Cc2ccccc2)NS(=O)(=O)c2ccc3c(c2)c(=O)n(C)c(=O)n3C)c1 (stereo unspecified)	x	n	n	x	89µM	n
CCCCOc1ccc(/C(O)=C2/C(=O)C(=O)N(CCN(C)C)C2c2ccc(O)c(OC)c2)cc1 (stereo unspecified)	n	n	n	n	n	u
O=c1[nH]c(=S)[nH]cc1S(=O)(=O)c1cccc(Cl)c1	n	n	n	x	n	40µM
Cc1ccc(C)c(N2N=C(C(=O)Nc3ccccc3N3CCCC3)CCC2=O)c1	n	45µM	50µM	x	35µM	50µM
